Screening data deposited in PubChem BioAssay by several laboratories.
PfM18AAP inh: PfM18AAP inhibitors, malaria aminopeptidase, primary screen, biochemical, QFRET, recombinant enzyme | 290,000 tested, 1.2% active | AID 1822, 2009 | H-Glu-NHMec fluorogenic cleavage | inhibition, % at 7.35 µM;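 active = inhibition above the campaign mean inhibition over all tested compounds plus 3 SD, cut at about 28% in these data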;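 also: 0% = plate median of test compound wells and 100% = 2 mM ZnCl2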
MIN6 prolif: inducers of MIN6 beta-cell proliferation, primary screen, ATP luminescence, uHTS. MIN6 cells proliferation, ATPlite luminescence, 48 h; cells starved in 0.2% serum; 100% = growth in 10% serum. proliferation, % at 10 µM. 330,000 tested, 0.29% active. AID 2380, 2010;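 active = compounds whose signal lies at least 3.5 SD above the mean of all wells on their plate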;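 also: 0% = DMSO-treated cells in low-serum medium and 100% = 10% serum control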
ALR inh: inhibitors of human ALR sulfhydryl oxidase, primary screen, biochemical, H2O2 detection, HRP-luminol luminescence, single point. FAD-linked sulfhydryl oxidase ALR (Homo sapiens), P55789. purified ALR, DTT oxidation. inhibition, % (concentration not given with the values). 290,000 tested, 3.8% active;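 active = mean replicate inhibition above about 79%, with every replicate also reaching it, limit read from the data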
Target sequence (P55789 whole entry, looked up): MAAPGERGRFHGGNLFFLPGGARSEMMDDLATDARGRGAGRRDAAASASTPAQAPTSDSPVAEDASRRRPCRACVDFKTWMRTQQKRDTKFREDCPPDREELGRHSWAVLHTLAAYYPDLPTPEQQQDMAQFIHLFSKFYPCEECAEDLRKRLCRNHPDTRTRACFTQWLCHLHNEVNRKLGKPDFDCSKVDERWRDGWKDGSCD
SMARCA2 activ: SMARCA2 (BRM) function activators, primary screen, cell-based, luminescence, high throughput; MG213 cells, MMTV-luciferase reporter, dexamethasone, overnight; activation, % at 9.1 µM; 370,000 tested, 1% active; in the data active = activation above about 7.8%;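 also: 0% = vehicle wells and 100% = reference activator wells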
JMJD2C inh: inhibitors of GASC-1 histone demethylase, primary screen, biochemical, fluorescence, DELFIA europium; Lysine-specific demethylase 4C (Homo sapiens), Q9H3R0; GST-JMJD2C(1-420) H3K9me3 demethylation; inhibition, % at 2.35 µM; 330,000 tested, 0.069% active;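 active = more than half of a compound's replicate wells show inhibition beyond 50%, single wells judged on their own value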;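 also: signal counts dimethyl H3K9 product captured on neutravidin plate; 0% = median of DMSO wells and 100% = 0.3 times that DMSO median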
Target sequence (Q9H3R0 1-420 limits assumed): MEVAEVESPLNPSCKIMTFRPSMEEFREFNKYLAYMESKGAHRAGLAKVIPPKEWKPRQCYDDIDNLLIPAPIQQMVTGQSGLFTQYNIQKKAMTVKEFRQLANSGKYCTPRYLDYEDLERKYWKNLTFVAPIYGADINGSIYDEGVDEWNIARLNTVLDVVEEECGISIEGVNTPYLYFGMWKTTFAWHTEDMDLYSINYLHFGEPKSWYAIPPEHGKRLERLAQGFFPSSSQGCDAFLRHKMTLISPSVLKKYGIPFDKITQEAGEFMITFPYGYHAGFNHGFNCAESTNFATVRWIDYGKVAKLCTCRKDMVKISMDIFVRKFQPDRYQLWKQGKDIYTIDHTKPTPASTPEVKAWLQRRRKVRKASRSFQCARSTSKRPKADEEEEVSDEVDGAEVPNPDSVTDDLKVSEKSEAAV
Exocytosis inh: LAMP-1 surface exposure blockers, TALL-104 cells – cell-based, flow cytometry, MLPCN library, primary screen; TALL-104 LAMP-1 surface exposure; cells stimulated with thapsigargin and PMA; inhibition, % at 10 µM; 360,000 tested, 0.66% active; AID 651702, 2012;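 active = inhibition above about 55%, limit read from the data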
Numbers without * were called inactive; / = no result given. This is a sample that favours compounds with a hit; in the whole collection about 5.4% have one here.

SMILES	PfM18AAP inh	MIN6 prolif	ALR inh	SMARCA2 activ	JMJD2C inh	Exocytosis inh
O=c1cc(O)nc(-c2ccccc2)s1	9.9	1.0	-30.1	-0.4	-21.5	-7.2
O=S1(=O)C=CCN1Cc1cn(Cc2cccc(C(F)(F)F)c2)nn1	/	/	/	1.2	/	/
Cc1ccc(N2CCN(CCCN3C(=O)C4CCCN4C3=O)CC2)cc1 (configuration not stated)	1.3	1.2	98.3*	-4.3	4.3	-1.6
Fc1cccc2sc(Nc3nc4c(F)cccc4s3)nc12	-3.7	-4.5	-5.8	-1.1	-11.3	11.4
C#CCC1c2ccccc2CCN1CC=C (configuration not stated)	/	/	/	1.5	/	/
COc1ccc(-c2cc(-c3nnc(SCC(=O)Nc4ccc(-c5nc6ccc(C)cc6s5)cc4)n3N)[nH]n2)cc1	/	/	/	6.5	/	/
COc1ccccc1CNc1ccc(N2CCCCC2)cc1	8.4	-4.6	98.1*	/	4.8	0.0
N#CCC(=O)Nc1ccc(C(=O)OCC(=O)c2c[nH]c3ccccc23)cc1	/	-2.2	45.8	7.9*	0.2	2.9
CC(=O)Nc1ccc(NC(=O)CSc2ccc(-c3ccco3)nn2)cc1	-13.0	-2.6	96.3*	-1.1	-4.2	-4.3
N#CC(C#SN)=C1CCCCC1	29.5*	1.1	29.9	-2.5	16.0	0.2
COC(=O)c1ccc(C2Nc3ccccc3NC3=C2C(=O)CC(C)(C)C3)cc1 (configuration not stated)	3.8	0.9	97.0*	-0.7	3.0	2.0
COc1ccc(S(=O)(=O)N2CCCCC2)cc1NC(=O)c1ccccc1	/	0.5	16.4	-2.5	7.8	-3.0
CN[C@H]1C[C@H]2c3[nH]c4c(-c5cccc(C)c5)cccc4c3CCN2C(=O)[C@H]1[C@H](C)O	/	/	/	-1.7	/	/
CCOC(=O)c1sc(N2C(=O)C(O)=C(C(=O)c3ccco3)C2c2cccc([N+](=O)[O-])c2)nc1C (configuration not stated)	-6.2	/	91.3*	-0.9	-14.2	3.4
Cc1ccc(NCC(=O)c2ccc([N+](=O)[O-])cc2)cc1	20.4	-3.4	48.2	/	3.9	0.5
CC(=O)Nc1ccc(S(=O)(=O)N2CCN=C2SCc2cccnc2)cc1	1.7	-1.8	98.3*	-3.0	5.8	-8.9
Fc1ccc(CSc2ccc(-c3ccc4c(c3)OCO4)nn2)cc1	0.5	0.0	1.8	0.9	6.2	-1.7
CCOc1ccccc1Nc1nc2ccccc2[nH]1	-8.6	-1.9	96.4*	0.4	-1.3	0.6
CC(C)c1ccc2oc(-c3cc(N)ccc3O)nc2c1	15.4	-6.2	93.0*	-3.8	3.3	-2.6
O=C(/C=C/c1ccc(Br)cc1)NC(=O)c1ccccc1O	-10.6	-4.9	0.2	2.6	-10.2	12.1
COC(=O)[C@]12C[C@H](CC(=O)NCc3ccccc3)C(=O)N(Cc3ccc4c(c3)OCO4)C1=C[C@H](C(C)C)O[C@@H]2C1CC1	/	/	/	-3.1	/	/
CCOC(=O)c1ccc(N=C2NC(=O)CS2)cc1	12.9	-0.9	98.2*	3.9	-14.6	-0.8
CN1OC[C@@H]2CN(Cc3ccc4c(c3)OCO4)[C@H](c3ccc(-n4ccnc4)cc3)C[C@@H]21	/	/	/	-2.0	/	/
COc1ccc(Cn2ccc3ccc(-c4ccc5ccn(C(=O)c6ccccc6OC)c5c4)cc32)cc1	/	/	/	-0.8	/	/
COc1cc(/C=N/NC(=O)CCc2c(C)n[nH]c2C)ccc1O	0.7	1.1	98.8*	-3.5	-1.1	0.8
SMILES	PfM18AAP inh	MIN6 prolif	ALR inh	SMARCA2 activ	JMJD2C inh	Exocytosis inh
C[C@@H]1NC(=O)[C@H]2C[C@@]3(c4ccccc4)c4ccccc4N[C@H]3N2C1=O	/	/	/	-3.7	/	/
O=C(CSc1nnc(SCc2cccc3ccccc23)s1)Nc1ccc(S(=O)(=O)Nc2nccs2)cc1	/	/	/	-6.3	/	/
COc1ccc(C2CC(c3ccccc3)=NN2c2ccc(Cl)c(C(=O)O)c2)cc1 (configuration not stated)	-13.3	-4.2	98.4*	0.2	2.0	-8.4
Cn1c(N)c(C(=O)Nc2ccccc2F)sc1=S	9.3	-0.8	99.2*	-4.1	/	-3.2
COc1cccc(C2c3[nH]c4ccccc4c3C[C@H]3C(=O)N(C)CC(=O)N23)c1 (some centres not stated)	-5.6	-5.1	98.2*	-2.6	1.2	-2.0
COc1cc(NC(=O)N2c3ccccc3Sc3ccccc32)c(C(=O)O)cc1OC	9.4	-2.8	99.1*	3.4	-27.5	-8.2
O=C1/C(=C/c2ccc(O)c(O)c2)Oc2cc(O)ccc21	/	-0.6	98.4*	4.7	/	15.2
Cc1cccc(-c2cccc3[nH]c4c(c23)CCN2C(=O)[C@H]3[C@H](C)ON(C)[C@H]3C[C@@H]42)c1	/	/	/	0.4	/	/
O=C(NC1CCCC(C(F)(F)F)C1)c1ccc([N+](=O)[O-])o1 (configuration not stated)	/	-3.7	-100.4	7.9*	3.8	15.3
O=C(CCc1ccccc1-c1ccccc1CCNC(=O)c1ccc(F)c(F)c1)NCc1ccccc1	/	/	/	-1.9	/	/
Cc1cc(Nc2ccccc2)nc2cc(O)ccc12	-4.4	3.7	96.1*	2.1	2.0	3.8
CCCN1CCN(CCCNC(=O)c2cc3c(=O)oc4ccc(C)cc4c3s2)CC1	-2.5	-4.6	-6.1	0.3	25.0	-1.6
COc1ccc(CCC(=O)N2CCCC(Nc3ccc(C)c(C)c3)C2)cc1OC (configuration not stated)	11.6	9.3	98.9*	-1.5	5.9	1.0
CCOc1ccc(N2CC(C(=O)Nc3ccccc3N3CCCC3)CC2=O)cc1 (configuration not stated)	6.4	-2.5	94.3*	-1.0	-0.9	2.8
CCC(=O)N1CCc2cc(S(=O)(=O)CCC(=O)Nc3nc(C)cs3)ccc21	-2.4	-0.6	98.6*	4.4	26.4	1.8
COc1ccccc1N(CC(=O)NCCc1ccccc1)C(=O)CCC(=O)Nc1ccccn1	-11.7	-1.6	-3.7	-3.1	2.3	17.3
C=CCn1c(N)cc(=O)nc1SCC(=O)Nc1ccc(C(=O)OCC)cc1	2.1	3.0	99.3*	-2.3	8.7	3.2
COc1ccc(C2=CCN(C)C(=O)N2c2ccc([N+](=O)[O-])cc2)cc1	/	/	/	0.5	/	/
